Results filed as inconclusive are left out. Where a call stands in place of a potency, no number is given. The source made the active and inactive calls. Calls come from the whole dose curve; as a rule, active = well fitted activation curve with a large enough effect; inconclusive = small, poorly fitted or top-dose-only effect; inactive = no such curve, though single readings can be large or run the other way.
Assay: qHTS Assay for Rab9 Promoter Activators: Hit Validation Using Renilla Luciferase Read-Out for Rab9
Details: Huh7 Rab9 promoter Renilla luciferase reporter, 24 h; series mostly up to 76.9 µM
Method in brief: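 Luciferase reporter read-out: promoter activation measured by luminescence after 10 min with detection reagent at room temperature. Cells were Huh7 with a stable promoter-luciferase construct, treated 24 h at 37 deg C.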
Potency is the fitted concentration of half-maximal effect.

| SMILES | Potency |
| --- | --- |
| O=C(c1cccc(Oc2ccc([N+](=O)[O-])cc2)c1)N1CCOCC1 | inactive |
| CCN(Cc1nc2cc(Cl)ccc2c(=O)[nH]1)C(=O)C1CC(=O)N(c2cccc3ccccc23)C1 (stereo not drawn) | inactive |
| Cc1ccc(CNC(=O)Nc2ccc(C)cc2)cc1 | inactive |
| CC1CCc2sc(C(=O)NNC(=S)NC3CC3)cc2C1 (stereo not drawn) | inactive |
| COc1cccc(CNC(=O)CN(c2cc(C)cc(C)c2)S(=O)(=O)c2c(C)noc2C)c1 | inactive |
| Cc1nnc2n(c1=O)N=C(c1ccc(Cl)cc1)CS2 | inactive |
| CC(Sc1ncnc2c1cnn2-c1ccccc1)C(=O)Nc1ccc(N2CCOCC2)cc1 (stereo not drawn) | inactive |
| Cc1ccc2nc(NC(=O)CCn3cccc3)sc2c1 | inactive |
| CCOC(=O)CSc1nc2cc(C)ccc2cc1C#N | inactive |
| CN(C)C(=O)[C@H]1C[C@H]1[C@@H](O)[C@H](CO)NC(=O)[C@H](COCc1ccccc1)NC(=O)OC(C)(C)C | inactive |
| O=C(CCCN1C(=O)C(c2ccccc2)Oc2cccnc21)Nc1ccccc1Cl (stereo not drawn) | inactive |
| O=C(NCCSCc1c(F)cccc1Cl)c1ccc(CN2CCOCC2)cc1 | inactive |
| CC(=O)c1c(C)[nH]c(C(=O)Nc2cccc(S(=O)(=O)N(C)C)c2)c1C | 20.7 µM (active) |
| CC(C)CC(=O)N1CCN(c2ccc(NC(=O)c3ccco3)cc2)CC1 | inactive |
| CC(=O)NC(CCCN1C(=O)c2ccccc2C1=O)c1nnn(C)n1 (stereo not drawn) | inactive |
| O=C(CSc1nnc(-c2ccccn2)o1)Nc1ccccc1Cl | inactive |
| CCCc1cc(C(=O)Nc2ccccc2SC)no1 | inactive |
| COCc1cc(C)nc(N/N=C/c2ccc(-c3ccc(Cl)cc3[N+](=O)[O-])o2)c1C#N | inactive |
| CC1(C)CC(=O)c2c(O)c(-c3ccccc3)c(=O)n(-c3ccccc3)c2C1 | inactive |

| SMILES | Potency |
| --- | --- |
| O=CN1CCN(C(=O)c2ccccc2Cl)CC1 | inactive |
| Cc1ccc(C(=O)NC2CCN(CC(=O)Nc3c(C)cc(C)cc3C)CC2)cc1 | inactive |
| COc1ccc(-c2csc(Nc3ncccn3)n2)cc1C | inactive |
| CCN(CC)S(=O)(=O)c1ccc(NCc2ccccn2)nc1 | inactive |
| CNC(=O)Cn1nc(C)c2ccccc2c1=O | inactive |
| Cc1ccc(S(=O)(=O)/N=C(/Nc2ccccn2)c2ccc(Cl)cc2)cc1 | 14.6 µM (active) |
| O=C(Nc1nc2ccc(F)cc2s1)c1ccc(N2CCCC2=O)cc1 | inactive |
| Cc1nc(SCC(=O)NC(=O)NC(C)(C)C)nc(C)c1C | inactive |
| O=C(N/N=C/c1ccc(-c2ccc(Br)cc2)o1)c1ccc2c(c1)OCO2 | inactive |
| COc1ccc(NC(=O)CSc2ccc([N+](=O)[O-])cc2)cc1S(=O)(=O)N1CCOCC1 | inactive |
| COCC1CCN(C(=O)c2ccc3oc(Cc4ccccc4)nc3c2)C1 (stereo not drawn) | inactive |
| COc1ccc(NC(=O)CCCN2C(=O)C(c3ccccc3)Oc3cccnc32)cc1OC (stereo not drawn) | inactive |
| CCOCC(=O)Nc1c(C(=O)Nc2ccc3c(c2)OCCO3)oc2ccccc12 | inactive |
| COc1ccccc1C(=O)Nc1nnc(SCC(=O)NC2CCCC2)s1 | inactive |
| CCOc1cc(C2C(C#N)=C(N)Oc3n[nH]c(C)c32)ccc1OCCN1CCOCC1 (stereo not drawn) | inactive |
| COc1ccc(-n2cc(-c3ccc(Cl)cc3)[nH]c2=S)cc1 | inactive |
| NCCOc1ccccc1-c1ccccc1 | inactive |
| COCCNC(=O)Cn1nc(-c2ccccc2)c2ccccc2c1=O | inactive |
| CC1CCCN(S(=O)(=O)c2ccc(C(=O)Nc3nnc(-c4ccncc4)o3)cc2)C1 (stereo not drawn) | inactive |

From PubChem BioAssay AID624116 (National Center for Advancing Translational Sciences (NCATS), 2012)
